Consider ten compounds from PubChem BioAssay (NCI).

“And” between values parts separate entries of the source, which are not always exact repeats. Equal entries are not always repeated. This is part of a sample that, as a whole, favours compounds with a hit. Of some 83,000 tested, about 20% had one in any assay.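 Testing used 96-well plates and a 48-hour single-concentration exposure. Example: -40 means 40% of the starting cells died.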 A number with no mark means an inactive call. The source made the active and inactive calls. Rule for the calls: active = growth percent below 10; inactive = the rest.

Test systems include SR leukemia; RPMI-8226 leukemia; OVCAR-8 ovarian; OVCAR-5 ovarian; OVCAR-4 ovarian; SK-OV-3 ovarian; IGROV1 ovarian; HS 578T breast; NCI/ADR-RES ovarian; T-47D breast; BT-549 breast; MDA-MB-435 melanoma; SW-620 colon; MCF7 breast; HCT-116 colon; HCC-2998 colon; KM12 colon; OVCAR-3 ovarian.
What all share (test): NCI-60 one-dose screen, 48 h (100 = growth as untreated, 0 = no growth, -100 = all killed)
Holding throughout (conditions): 10 µM unless noted

In the case of `CC1=C([Te]c2ccccc2)C(=O)c2ccccc2C1=O`, the growth with SR leukemia is 21.4%; with RPMI-8226 leukemia, -32.9% (active); with OVCAR-8 ovarian it was -15.9% (active); in the assay on OVCAR-5 ovarian, -72.3% (active); with OVCAR-4 ovarian it was -72.4% (active); in the assay with SK-OV-3 ovarian it was -37.8% (active). The growth in the assay with IGROV1 ovarian was -21.5% (active); in the assay on HS 578T breast it was -22.4% (active); in the assay with NCI/ADR-RES ovarian, -23.1% (active); in the assay on T-47D breast, -51.9% (active); in the assay with BT-549 breast, -30.7% (active); in the assay on MDA-MB-435 melanoma it was -3.36% (active). In addition, the growth in the assay with SW-620 colon was -88.2% (active); in the assay with MCF7 breast it was -77.3% (active); in the assay with HCT-116 colon, -40.5% (active); with HCC-2998 colon it was -66.4% (active); in the assay with KM12 colon it was -60.7% (active).

Turning to `CN(N)/N=N/c1nc[nH]c1[N+](=O)[O-]`, the growth with MCF7 breast was 69.6% [100 µM] and 35% [100 µM].

On to `CO/N=C1\CC[C@]2(C)[C@H]3CC[C@]4(C)C(=O)CC[C@H]4[C@@H]3C[C@@H]3SC(N)=N[C@@]32C1`, for which the growth with SR leukemia was 71.8%; in the assay on RPMI-8226 leukemia, 93.2%; in the assay on OVCAR-8 ovarian it was 105%; in the assay on OVCAR-5 ovarian, 105%; in the assay with OVCAR-4 ovarian it was 90.9%; with SK-OV-3 ovarian, 122%. The growth in the assay on IGROV1 ovarian was 101%; in the assay on OVCAR-3 ovarian, 85.5%; in the assay on NCI/ADR-RES ovarian, 99.6%; in the assay with T-47D breast it was 84.4%; with BT-549 breast it was 106%; with MDA-MB-435 melanoma, 91.5%. Besides, the growth is 106% in the assay with SW-620 colon; 89.1% in the assay on MCF7 breast; 87.2% with HCT-116 colon; 103% in the assay on HCC-2998 colon; 97.7% with KM12 colon.

`NNC(=S)N/N=C(\C(=O)Nc1cccc(O)c1)C1C(=O)NC(=S)NC1=O`: the growth in the assay on MCF7 breast was 95.1% [100 µM] and 87.3% [100 µM].

On to `CC1=CC(=O)CCC12CCOC2=O` (stereo unspecified), for which the growth in the assay with RPMI-8226 leukemia was 88.3%; with OVCAR-8 ovarian, 100%; in the assay on OVCAR-5 ovarian it was 96.7%; in the assay with OVCAR-4 ovarian, 93.8%; in the assay with SK-OV-3 ovarian it was 101%; with IGROV1 ovarian, 108%. Also, the growth with OVCAR-3 ovarian was 106%; with HS 578T breast, 88.4%; in the assay on NCI/ADR-RES ovarian, 94.7%; in the assay with BT-549 breast, 90.5%; in the assay on MDA-MB-435 melanoma, 95.5%; in the assay with SW-620 colon, 98.6%. The growth was 97.4% in the assay on MCF7 breast, 102% in the assay with HCT-116 colon, 102% in the assay with HCC-2998 colon and 104% in the assay on KM12 colon.

On to `CCCCOC(N)=O`, for which the growth in the assay with SR leukemia was 96.1%; in the assay with RPMI-8226 leukemia it was 114%; in the assay with OVCAR-8 ovarian it was 98%; in the assay with OVCAR-5 ovarian it was 110%; with OVCAR-4 ovarian, 106%; in the assay with SK-OV-3 ovarian, 100%. Also, the growth in the assay on IGROV1 ovarian was 113%; in the assay on OVCAR-3 ovarian, 109%; with HS 578T breast, 110%; in the assay with NCI/ADR-RES ovarian, 106%; with T-47D breast it was 102%; with MDA-MB-435 melanoma it was 110%. The growth with SW-620 colon was 113%; in the assay on MCF7 breast, 114%; in the assay on HCT-116 colon, 98.4%; in the assay on KM12 colon, 106%.

As to `O=C(O)c1cc([N+](=O)[O-])cc([N+](=O)[O-])c1`, the growth with SR leukemia was 120%; with RPMI-8226 leukemia, 101%; in the assay with OVCAR-8 ovarian, 89.6%; with OVCAR-5 ovarian it was 104%; with OVCAR-4 ovarian, 109%; in the assay with SK-OV-3 ovarian, 94.9%. Further, the growth in the assay with IGROV1 ovarian was 132%; in the assay with OVCAR-3 ovarian, 102%; in the assay on HS 578T breast, 98.1%; in the assay with NCI/ADR-RES ovarian it was 106%; in the assay on MDA-MB-435 melanoma, 101%; with SW-620 colon, 105%. Moreover, the growth in the assay on MCF7 breast is 93.8%; in the assay with HCT-116 colon it was 85.4%; in the assay on HCC-2998 colon it was 107%; in the assay on KM12 colon it was 103%.

For the compound `O=S1(=O)OCCO1`, the growth in the assay on RPMI-8226 leukemia is 104%; with OVCAR-8 ovarian, 102%; with OVCAR-5 ovarian, 96.3%; in the assay with OVCAR-4 ovarian it was 99.4%; in the assay on SK-OV-3 ovarian, 117%; in the assay with IGROV1 ovarian, 106%. Also, the growth in the assay on OVCAR-3 ovarian was 106%; with NCI/ADR-RES ovarian, 99.7%; in the assay with BT-549 breast it was 117%; with MDA-MB-435 melanoma it was 98.2%; with SW-620 colon, 101%; with MCF7 breast, 98.8%. Moreover, the growth is 102% in the assay on HCT-116 colon, 110% with HCC-2998 colon and 99.2% in the assay on KM12 colon.

With `O=NN(c1ccccc1)c1ccccc1`, the growth in the assay with SR leukemia was 99.5%; in the assay on RPMI-8226 leukemia it was 107%; with OVCAR-8 ovarian, 102%; in the assay with OVCAR-5 ovarian, 107%; with OVCAR-4 ovarian, 110%; in the assay with SK-OV-3 ovarian, 105%. The growth with OVCAR-3 ovarian was 102%; with HS 578T breast, 107%; in the assay on NCI/ADR-RES ovarian, 100%; in the assay on T-47D breast, 107%; in the assay with BT-549 breast, 122%; with MDA-MB-435 melanoma, 105%. The growth is 102% with SW-620 colon; 99.8% in the assay on MCF7 breast; 95.4% in the assay with HCT-116 colon; 101% in the assay with HCC-2998 colon; 102% in the assay with KM12 colon.

As to `ClC1OC(Cl)(Cl)C(Cl)(Cl)OC1(Cl)Cl` (stereo unspecified), the growth with SR leukemia was 95%; in the assay on OVCAR-8 ovarian, 101%; with OVCAR-5 ovarian, 93.4%; in the assay on SK-OV-3 ovarian it was 111%; with IGROV1 ovarian, 104%; in the assay with OVCAR-3 ovarian, 110%. The growth is 135% in the assay with HS 578T breast; 91.4% in the assay with T-47D breast; 84.4% in the assay on BT-549 breast; 101% in the assay on MDA-MB-435 melanoma; 115% in the assay with SW-620 colon; 76.9% with MCF7 breast. Besides, the growth in the assay on HCT-116 colon was 89.4%; in the assay on HCC-2998 colon it was 112%; in the assay with KM12 colon, 104%.
